The results in this text go back to the supplement of paper PMC7669877.

± gives the uncertainty stated by the source.

The subject of the test is Candidatus Liberibacter solanacearum in potato hairy roots. In words: relative CLso titer (% of untreated control); higher = less inhibition of bacterial titer. Conditions: 10 µM; 72 h. The protocol:
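Primary screen of ~220 Spectrum collection (MicroSource) compounds at 10 µM (0.1% DMSO) on Candidatus Liberibacter solanacearum-infected potato hairy roots in multi-well plates (Gamborg B-5 medium, vacuum infiltrated, 21 °C, dark, 72 h). CLso titer was measured by qPCR of 16S rDNA normalised to potato RPL2 (2^-ddCq), pairwise-standardised against untreated controls, averaged over two biological replicates and expressed as % of untreated.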
For `CN(C)[C@@H]1C(O)=C(C(N)=O)C(=O)[C@@]2(O)C(O)=C3C(=O)c4c(O)ccc(Cl)c4[C@@H](O)[C@H]3C[C@@H]12`, the “relative CLso titer” value turned out to be 173 ± 42%. The figure for `C[C@]12CCC(=O)C=C1CC[C@@H]1[C@@H]2[C@@H](O)C[C@@]2(C)[C@H]1CC[C@]2(O)C(=O)CO` is 94.9 ± 25%. `C[C@@](Cc1ccc(O)c(O)c1)(NN)C(=O)O`: the “relative CLso titer” value is 138.8 ± 1.3%. As for `COc1ccc(O)cc1`, the “relative CLso titer” value stood at 173 ± 58%.

On to `O=C(O)P(=O)(O)O`, for which the “relative CLso titer” value was 165 ± 29%.

For `Nc1ccc(C(=O)Oc2ccccc2)c(O)c1`, the “relative CLso titer” value is 102 ± 12%.

With `CCCOc1cc(N)ccc1C(=O)OCCN(CC)CC`, the “relative CLso titer” value turned out to be 102 ± 10%. `CS(=O)(=O)OCCCCOS(C)(=O)=O`: the “relative CLso titer” value is 66.9 ± 7.5%.

As to `Nc1cccc2c1CN(C1CCC(=O)NC1=O)C2=O` (stereo not given), the “relative CLso titer” value came out at 143 ± 43%. With `CC1(C)O[C@@H]2C[C@H]3[C@@H]4C[C@H](F)C5=CC(=O)C=C[C@]5(C)[C@H]4[C@@H](O)C[C@]3(C)[C@]2(C(=O)CO)O1`, the “relative CLso titer” value was determined as 99.4 ± 17%. For `NC(=O)N1c2ccccc2C=Cc2ccccc21` the value was 58.7 ± 10%; for `CCCCNc1cc(C(=O)O)cc(S(N)(=O)=O)c1Oc1ccccc1`, 105 ± 14%; for `COc1cnc(NS(=O)(=O)c2ccc(N)cc2)nc1`, 119 ± 37%. Turning to `CC(=O)OCC(=O)[C@@]1(O)[C@H](C)C[C@H]2[C@@H]3CCC4=CC(=O)C=C[C@]4(C)[C@@]3(F)[C@@H](O)C[C@@]21C`, the “relative CLso titer” value was found to be 101 ± 39%. The figure for `CNCCCN1c2ccccc2CCc2ccccc21` is 144 ± 1.5%.

`CC(C)(Sc1cc(C(C)(C)C)c(O)c(C(C)(C)C)c1)Sc1cc(C(C)(C)C)c(O)c(C(C)(C)C)c1`: the “relative CLso titer” value came out at 102 ± 13%. Turning to `CCN1CCCC(OC(=O)C(c2ccccc2)c2ccccc2)C1` (stereo not given), the “relative CLso titer” value came out at 188 ± 36%. For `CN(C)CCOC(C)(c1ccccc1)c1ccccn1` (stereo not given), the “relative CLso titer” value was 109 ± 7.3%. On to `Cc1onc(-c2c(Cl)cccc2Cl)c1C(=O)N[C@@H]1C(=O)N2[C@@H]1SC(C)(C)[C@@H]2C(=O)O`, for which the “relative CLso titer” value was found to be 145 ± 34%. Consider `COc1ccc(C(=O)c2ccccc2O)c(O)c1`, for which the “relative CLso titer” value was 86.9 ± 3.5%.

In the case of `CC(=O)Nc1nnc(S(N)(=O)=O)s1`, the “relative CLso titer” value was 74.1 ± 19%. Turning to `O=C(O)CN1C(=O)c2cccc3cccc(c23)C1=O`, the “relative CLso titer” value worked out at 145 ± 46%. Consider `OC[C@@H](O)[C@@H](O)[C@H](O)[C@H](O)CO`, for which the “relative CLso titer” value was found to be 70.5 ± 11%.

`COC1=CC(=O)C[C@@H](C)[C@]12Oc1c(Cl)c(OC)cc(OC)c1C2=O`: the “relative CLso titer” value came out at 67.3 ± 13%. The figure for `NC12CC3CC(CC(C3)C1)C2` is 42.5 ± 3.2%. The figure for `CC12CC3CC(C)(C1)CC(N)(C3)C2` is 63.3 ± 31%. For `C[C@H]1O[C@@H](O[C@H]2[C@@H](O)C[C@H](O[C@H]3[C@@H](O)C[C@H](O[C@H]4CC[C@@]5(C)[C@H](CC[C@@H]6[C@@H]5CC[C@]5(C)[C@@H](C7=CC(=O)OC7)CC[C@]65O)C4)O[C@@H]3C)O[C@@H]2C)C[C@H](O)[C@@H]1O` the value was 231 ± 140%; for `CC1(C)S[C@@H]2[C@H](NC(=O)C(C(=O)O)c3ccccc3)C(=O)N2[C@H]1C(=O)O` (stereo not given in full), 43.3 ± 14%; for `CN1CCOC(c2ccccc2)c2ccccc2C1` (stereo not given), 100 ± 38%. With `Cn1nnnc1SCC1=C(C(=O)O)N2C(=O)[C@@H](NC(=O)[C@H](O)c3ccccc3)[C@H]2SC1`, the “relative CLso titer” value worked out at 133 ± 14%. As to `CCCN(CCC)C(=O)C(CCC(=O)O)NC(=O)c1ccccc1` (stereo not given), the “relative CLso titer” value came to 52.8 ± 27%. Turning to `CCn1nc(C(=O)O)c(=O)c2cc3c(cc21)OCO3`, the “relative CLso titer” value amounted to 28.6 ± 0.62%. For `C[C@@H](O[C@H]1OCCN(Cc2n[nH]c(=O)[nH]2)[C@H]1c1ccc(F)cc1)c1cc(C(F)(F)F)cc(C(F)(F)F)c1` the value was 117 ± 51%. `CCOC(=O)[C@H](CCc1ccccc1)N[C@@H](C)C(=O)N(CC(=O)O)C1Cc2ccccc2C1`: the “relative CLso titer” value was found to be 90.7 ± 30%. As for `Nc1ccc(C(=O)O)cc1`, the “relative CLso titer” value is 67.7 ± 7.7%. On to `CCN(CC)C(=O)N1CCN(C)CC1`, for which the “relative CLso titer” value came to 106 ± 9.8%. In the case of `COc1ccc2c3c1O[C@H]1C[C@@H](O)C=C[C@@]31CCN(C)C2`, the “relative CLso titer” value turned out to be 104 ± 28%.

For `CN(C)CCC=C1c2ccccc2COc2ccccc21`, the “relative CLso titer” value came out at 88.8 ± 1.1%.

Consider `Oc1c(Cl)cc(Cl)cc1Sc1cc(Cl)cc(Cl)c1O`, for which the “relative CLso titer” value worked out at 55.8 ± 6.5%.

Consider `CC(=O)OCC[N+](C)(C)C`, for which the “relative CLso titer” value stood at 96.2 ± 31%.
